Measurements published in PubChem BioAssay (Tox21).
The source made the active and inactive calls. Unless noted, the call rests on the fitted dose curve; in most records, active means well fitted curve in the direction sought with a large enough effect in the repeat runs; inconclusive means weak or mixed curves; inactive means no such curve, though single readings can be large; an effect the other way counts as inactive or inconclusive.

What was measured:
[1] = qHTS assay for small molecule agonists of the p53 signaling pathway (AID 651631; calls by dose curve; further: nearly all actives have a fitted effect of over 15% in size; further: potency means the concentration at half of the fitted maximal effect)
Procedure, shortened: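 Agonist mode screen using a stably integrated beta-lactamase gene under p53 response elements in HCT-116 cells. Compound exposure lasts 16 h at 37 °C; fluorescence intensity is measured following 2 h FRET substrate loading.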

[2] = qHTS assay for small molecule agonists of the p53 signaling pathway - cell viability (AID 651633; calls by dose curve;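 further: p53RE-bla HCT reporter cells with a stable beta-lactamase p53 reporter; nearly all actives have a fitted effect of over 30% in size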)
Procedure, shortened: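 Viability counter-read: CellTiter-Glo luminescence (30 min, room temperature) in the same p53RE-bla plates. These plates had been exposed to compounds for 16 h at 37 C.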

[3] = qHTS assay for small molecules that induce genotoxicity in human embryonic kidney cells expressing luciferase-tagged ATAD5 - cell viability (AID 651634; calls by dose curve; further: nearly all actives have a fitted effect of over 25% in size; further: potency means the concentration at half of the fitted maximal effect)
Procedure, shortened: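 Viability read: CellTiter-Fluor fluorescence, 30 min at 37C. Cells: HEK293T, luciferase-tagged ATAD5. Exposure: 15.5 hr, 37C, 5% CO2, compound or DMSO vehicle.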

[4] = qHTS assay for small molecule disruptors of the mitochondrial membrane potential - cell viability (AID 720634; calls by dose curve;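 further: human HepG2 liver cancer cells; nearly all actives have a fitted effect of over 20% in size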)
Procedure, shortened: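 HepG2, 1 hr compound, 37 C. ATP luminescence via CellTiter-Glo, 30 min RT, same well as m-MPI.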

[5] = qHTS assay for small molecule disruptors of the mitochondrial membrane potential (AID 720635); further: potency means the concentration at half of the fitted maximal effect
Procedure, shortened: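 Mitochondrial membrane potential tracked with Mito-MPS dye, red aggregates (ex 540/em 590 nm) against green monomers (ex 490/em 535 nm). Compound treatment 1 hr at 37C, dye 30 min in HepG2.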

[6] = qHTS assay to test for compound auto fluorescence at 590 nm (red) in HepG2 cells (AID 720674)
Procedure, shortened: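 1 hr compound incubation on HepG2 cells, 37 C, 5% CO2; plate read ex 540 nm / em 590 nm; intensities reported as Rose Bengal sodium equivalents.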

[7] = qHTS assay to test for compound auto fluorescence at 535 nm (green) in HepG2 cells (AID 720675)
[8] = qHTS assay to test for compound auto fluorescence at 460 nm (blue) in HEK293 cells (AID 720678)
Procedure, shortened: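 HEK293 cells (2,000/well, medium with 10% dialyzed FBS) attached 4-5 hr, then exposed to compound overnight at 37C, 5% CO2. Blue fluorescence read at 405/460 nm, with triamterene as reference fluorophore.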

[9] = qHTS assay to test for compound auto fluorescence at 590 nm (red) in HEK293 cells (AID 720679)
Procedure, shortened: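 HEK293 cells (2,000/well, 10% dialyzed FBS) attached 4-5 hr, then dosed with compound or DMSO and incubated overnight at 37C, 5% CO2. Red fluorescence read at 540/590 nm, Rose Bengal sodium as reference fluorophore.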

[10] = qHTS assay to test for compound auto fluorescence at 535 nm (green) in HEK293 cells (AID 720680)
[11] = qHTS assay to test for compound auto fluorescence at 460 nm (blue) in HEK293 cell free culture (AID 720681)
Procedure, shortened: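 Blue fluorescence (Ex 405/Em 460 nm, triamterene-equivalent) was read immediately after pin transfer of compound or DMSO into medium (DMEM, 10% FBS) without cells.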

[12] = qHTS assay to test for compound auto fluorescence at 535 nm (green) in HEK293 cell free culture (AID 720682)
Procedure, shortened: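 No cells present: wells hold DMEM supplemented with 10% FBS, into which compound or vehicle is pinned. Green emission is then recorded (485 nm excitation, 535 nm emission) and scaled to fluorescein.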

[13] = qHTS assay to test for compound auto fluorescence at 590 nm (red) in HEK293 cell free culture (AID 720683)
Procedure, shortened: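 Red-channel autofluorescence of compounds in culture medium (DMEM, 10% FBS), no cells, measured at 540/590 nm. Rose Bengal sodium is the reference fluorophore for equivalence.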

[14] = qHTS assay to test for compound auto fluorescence at 590 nm (red) in HepG2 cell free culture (AID 720684)
Procedure, shortened: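 Steps: dispense MEM/10% FBS medium, no cells; pin compound or DMSO vehicle; read red channel, Ex/Em 540/590 nm. Output given as Rose Bengal sodium equivalents.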

[15] = qHTS assay to test for compound auto fluorescence at 460 nm (blue) in HepG2 cell free culture (AID 720685)
Procedure, shortened: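 Compound (23 nL) or DMSO pinned into cell-free MEM with 10% FBS; blue fluorescence read at 405/460 nm excitation/emission, expressed as auto-fluorescence equivalency to triamterene.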

[16] = qHTS assay to test for compound auto fluorescence at 535 nm (green) in HepG2 cell free culture (AID 720686)
[17] = qHTS assay to test for compound auto fluorescence at 460 nm (blue) in HepG2 cells (AID 720687)
Procedure, shortened: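 Blue-channel autofluorescence (Ex/Em 405/460 nm, triamterene-equivalent) was measured after 1 hr compound exposure at 37 C, 5% CO2. Cells were HepG2, plated overnight at 37 C in MEM plus 10% FBS.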

[18] = biological target: Glucocorticoid receptor (Homo sapiens) (UniProt P04150); assay: qHTS assay to identify small molecule agonists of the glucocorticoid receptor (GR) signaling pathway (AID 720691; active means well fitted activation curve with a large enough effect in the signal ratio in the repeat runs, not every such curve was filed as active; inconclusive means weak or mixed curves, or effect the other way; inactive means no such curve, though single readings can be large or run the other way; the % refers to the signal ratio; further: potency means the concentration at half of the fitted maximal effect); details: GR-bla HeLa, beta-lactamase reporter ratio, 18 h; activation: at 62.4 µM (top of the series)
Procedure, shortened: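 qHTS in GR-bla HeLa cells: 4 h settling at 37 C/5% CO2, 18 h compound incubation at 37 C, 2 h LiveBLAzer B/G FRET substrate at room temperature, fluorescence intensity measured.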

[19] = qHTS assay for small molecules that induce genotoxicity in human embryonic kidney cells expressing luciferase-tagged ATAD5 (AID 651632); further: nearly all actives have a fitted effect of over 15% in size
Procedure, shortened: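 Luminescent reporter readout, HEK293T ATAD5-luc line: 16 hr drug exposure (37C, 5% CO2) followed by Amplite, 30 min RT.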

[20] = biological target: Glucocorticoid receptor (Homo sapiens) (UniProt P04150); assay: qHTS assay to identify small molecule antagonists of the glucocorticoid receptor (GR) signaling pathway (AID 720692; active means well fitted inhibition curve with a large enough effect in the signal ratio in the repeat runs, not every such curve was filed as active; inconclusive means weak or mixed curves, or effect the other way; inactive means no such curve, though single readings can be large or run the other way; the % refers to the signal ratio)
Procedure, shortened: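 Inhibition of glucocorticoid signalling is measured in HeLa cells with a GRE-controlled beta-lactamase reporter; cells are co-treated with compound and 5 nM dexamethasone (final) for 18 h before FRET substrate readout.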

Measured: Potency

Glucocorticoid receptor (Homo sapiens), sequence (P04150 whole entry, looked up): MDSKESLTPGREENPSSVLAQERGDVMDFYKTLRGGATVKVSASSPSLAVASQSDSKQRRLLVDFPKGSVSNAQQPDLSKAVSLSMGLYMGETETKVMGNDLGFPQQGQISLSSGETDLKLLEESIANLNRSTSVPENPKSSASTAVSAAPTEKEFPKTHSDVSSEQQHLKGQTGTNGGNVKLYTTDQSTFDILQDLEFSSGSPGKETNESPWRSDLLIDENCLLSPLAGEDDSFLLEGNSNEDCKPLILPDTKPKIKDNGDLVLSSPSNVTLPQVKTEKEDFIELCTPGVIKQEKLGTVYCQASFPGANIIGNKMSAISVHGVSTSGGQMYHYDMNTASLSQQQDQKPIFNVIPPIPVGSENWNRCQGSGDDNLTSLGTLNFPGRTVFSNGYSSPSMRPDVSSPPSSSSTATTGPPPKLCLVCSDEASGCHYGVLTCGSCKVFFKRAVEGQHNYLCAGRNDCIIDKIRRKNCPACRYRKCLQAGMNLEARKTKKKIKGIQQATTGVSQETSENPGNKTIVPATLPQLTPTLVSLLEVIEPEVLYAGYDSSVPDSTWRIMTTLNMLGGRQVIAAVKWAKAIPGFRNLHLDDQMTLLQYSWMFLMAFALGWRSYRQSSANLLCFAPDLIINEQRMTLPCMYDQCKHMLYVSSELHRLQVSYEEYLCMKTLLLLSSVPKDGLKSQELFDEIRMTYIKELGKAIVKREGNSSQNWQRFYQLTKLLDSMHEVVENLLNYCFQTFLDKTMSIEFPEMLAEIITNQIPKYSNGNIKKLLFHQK

CN[C@@H]1[C@@H](O)[C@@H](O[C@@H]2[C@@H](O)[C@H](O[C@H]3O[C@H](CN)[C@@H](O)[C@H](O)[C@H]3O)[C@@H](N)C[C@H]2NC(=O)C(O)CN)OC[C@]1(C)O (some centres undefined)
active: [18] 6.01 µM
not listed: [19] | [20]
inactive: all other assays above

C[C@]12C=CC(=O)C=C1CC[C@@H]1[C@@H]2[C@@H](O)C[C@@]2(C)[C@H]1CC[C@]2(O)C(=O)COC(=O)CCC(=O)O
active: [18] 0.268 µM [inconclusive]
not listed: [19] | [20]
inactive: all other assays above

CS(=O)(=O)OCCCNCCCOS(C)(=O)=O
not listed: [2] | [3] | [15]
inactive: all other assays above

NC(=S)N=Nc1ccc(NN=C(N)N)cc1
active: [3] 26.6 µM
not listed: [2] | [5] | [18] | [20]
inactive: all other assays above

CC1(C)[C@@H]2CC[C@@]1(C)[C@H](OC(=O)CSC#N)C2
not listed: [2] | [5] | [7] | [10] | [18] | [20]
inactive: all other assays above

CC(C)CN(C[C@@H](O)[C@H](Cc1ccccc1)NC(=O)O[C@@H]1CCOC1)S(=O)(=O)c1ccc(N)cc1
not listed: [2]
inactive: all other assays above

CC(=O)OCC(=O)[C@@]12OC3(CCCC3)O[C@@H]1C[C@H]1[C@@H]3CCC4=CC(=O)C=C[C@]4(C)[C@@]3(F)[C@@H](O)C[C@@]12C
active: [5] 29.8 µM | [18] 0.019 µM
not listed: [19] | [20]
inactive: all other assays above

CCCCCCCCCCCCCC[n+]1ccc(C)cc1
active: [1] 23.7 µM | [5] 13.3 µM
not listed: [2] | [3] | [4] | [20]
inactive: all other assays above

Cc1ccc(/C(=C\CN2CCCC2)c2cccc(/C=C/C(=O)O)n2)cc1
not listed: [5] | [18] | [19]
inactive: all other assays above

COc1ccc(/C=C/C(=O)OCCC(C)C)cc1
not listed: [19] | [20]
inactive: all other assays above

O=C(/C=C/c1cccc(F)c1)NC1CC1
not listed: [19] | [20]
inactive: all other assays above

CC(C)CN(C[C@@H](O)[C@H](Cc1ccccc1)NC(=O)O[C@H]1CO[C@H]2OCC[C@H]21)S(=O)(=O)c1ccc(N)cc1
not listed: [19]
inactive: all other assays above

CCc1ccc(S(=O)(=O)O)cc1
not listed: [2] | [5] | [18] | [20]
inactive: all other assays above
